This passage reports Inhibition % results from publication PMC9574860, “Chemical Toolkit for PARK7: Potent, Selective, and High-Throughput” (Journal of Medicinal Chemistry, 2022).

Out of some 7,900 compounds screened, about 400 (5.1%) showed an effect of 50% or more. Shown is part of a subset that was picked to be rich in strong results.

In the test the target is Parkinson's disease protein 7 (PARK7/DJ1) (human, UniProt Q99497). The experiment in a line: primary screen, percent inhibition; read as competition with a fluorescent probe by fluorescence polarization; higher = more effect of the substance. The note with it: 100 µM. Put shortly: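 Covalent fragments at 100 μM final were incubated 2 h with 0.2 μM PARK7, then 20 nM probe JYQ-107 added for a further 2 h. Fluorescence polarization read at 480/520 nm; relative FP loss versus reference controls gave remaining enzyme activity.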
Parkinson's disease protein 7 (PARK7/DJ1), sequence (Q99497 whole entry, looked up, the tested form may be a part): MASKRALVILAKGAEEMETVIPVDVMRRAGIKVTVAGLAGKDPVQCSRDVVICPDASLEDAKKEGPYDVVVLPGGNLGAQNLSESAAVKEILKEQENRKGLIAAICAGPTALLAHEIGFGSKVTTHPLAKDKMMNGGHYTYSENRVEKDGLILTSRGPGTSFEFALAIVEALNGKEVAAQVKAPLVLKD
Consider `O=C(O)C1COCCN1C(=O)C=Cc1ccc(Cl)s1` (stereo not shown), for which the Inhibition % is reported as 13.1%.

`NC(=O)c1ccsc1NC(=O)CCl`: the Inhibition % stood at 84.7%.

Consider `N#CC(=Cc1ccc(F)cc1)C(=O)O`, for which the Inhibition % was 2.9%.

On to `Cc1c(C#N)c(NC(=O)CCl)n(C2CCCCC2)c1C`, for which the Inhibition % stood at 15.6%.

As to `C=CC(=O)NC(NC(=O)C=C)c1ccccc1`, the Inhibition % is 11.8%.

Take `O=C(c1cccnc1S)N1CCOC2(CCCC2)C1`: the Inhibition % came out at 6.34%.

In the case of `COc1ccc(-c2ccncc2)cc1B(O)O`, the Inhibition % worked out at 6.7%.

Take `CS(=O)(=O)c1ccccc1NC(=O)CCl`: the Inhibition % is given as 11.4%.

Regarding `O=C(NCCCS(=O)(=O)F)c1cccs1`, the Inhibition % came to 98.9%.

For `COc1ccc(C(C)(C)C)cc1NC(=O)CCl`, the Inhibition % is 10.8%.

For the compound `C=CC(=O)Nc1cnn(COC)c1`, the Inhibition % was determined as 17.1%.

Turning to `CS(=O)(=O)n1cc(N)cn1`, the Inhibition % was determined as 10.7%.

For the compound `Cc1nc(C2CC2)nc(S)c1C#N`, the Inhibition % came out at 2.7%.

For `O=C(CSC(F)(F)F)Nc1cccc(S(=O)(=O)F)c1`, the Inhibition % is 99.8%.

As to `O=C(CCl)N1CCN(c2ncccn2)CC1`, the Inhibition % is given as 91.6%.

With `COc1ccc(C=C(C#N)C(N)=O)c(Cl)c1OC`, the Inhibition % is given as 3.63%.

`C=CC(=O)N1CCN(CC(C)C)C(=O)C1C` (stereo not shown): the Inhibition % was found to be 0.151%.

As to `CC1CC(Sc2ccccc2F)C(=O)O1` (stereo not shown), the Inhibition % stood at -0.183%.

With `C=CC(=O)NCCC1CCOC1` (stereo not shown), the Inhibition % stood at 4.58%.

As for `CN(C(=O)CCl)C1CC1`, the Inhibition % turned out to be -0.367%.

With `O=C(CCl)NCc1ccc(Cl)cc1`, the Inhibition % was found to be 2.75%.

Consider `O=C(O)Cc1ccc(NC(=O)CCl)cc1`, for which the Inhibition % was 43.8%.

For `Cc1cc(S(=O)(=O)F)ccc1C(=O)O`, the Inhibition % is given as 85.1%.

With `CC1(C)C(=O)NC1c1ccco1` (stereo not shown), the Inhibition % is 1.96%.

As to `C=CC(=O)Nc1cccc(OC(F)F)c1`, the Inhibition % turned out to be 4.3%.

`COc1cc(OC(F)F)ccc1B1OC(C)(C)C(C)(C)O1`: the Inhibition % is on record as -1.65%.

As to `C=CC(=O)N[C@H](C(=O)O)c1ccccc1`, the Inhibition % worked out at 3.77%.

Regarding `Cc1ccc([N+](=O)[O-])cc1NC(=O)CCl`, the Inhibition % was determined as 18.4%.

As for `CC1(C)OB(Cc2cc(F)cc(F)c2)OC1(C)C`, the Inhibition % was 6.97%.

Regarding `CC1CCCCC1NC(=O)Cn1cnc(C#N)n1` (stereo not shown), the Inhibition % is 5.45%.

`Cc1cc(C(=O)CCl)c(C)n1C1CC1`: the Inhibition % is 65%.

On to `O=C(C=Cc1cnc2ccccc2n1)N1CCCCC1`, for which the Inhibition % is 9.55%.

Take `N#CCCN(C(=O)CCl)c1ccccc1`: the Inhibition % came out at 14.9%.

On to `O=S(=O)(F)c1ccc(S(=O)(=O)Nc2ccsc2)cc1`, for which the Inhibition % was found to be 27.7%.

In the case of `O=C(CCl)C1CCOCC1`, the Inhibition % was 99%.

For `O=C(CCl)N1CCCC2CCCCC21` (stereo not shown), the Inhibition % came to 14.1%.

In the case of `Cc1csc(NC(=O)CS)n1`, the Inhibition % came to 71.5%.

As for `O=C(NCCc1ccc(F)cc1)n1ccnc1`, the Inhibition % was determined as 12.7%.

In the case of `CC1(C)OB(c2cccc(OCCN3CCCCC3)c2)OC1(C)C`, the Inhibition % is reported as -0.0143%.

As for `C=CC(=O)Nc1cn(C)nc1C1CC1`, the Inhibition % was 10%.

Turning to `CN(C)c1nccc(CNCc2ccc(B(O)O)cc2)n1`, the Inhibition % was -0.514%.

In the case of `C=CC(=O)N1CCCC(C(=O)Nc2nc(C)cs2)C1` (stereo not shown), the Inhibition % is reported as 5.32%.

In the case of `C=CC(=O)Nc1ccccc1N1CCNC(=O)C1`, the Inhibition % came out at 10.7%.

Regarding `Cn1cc(C(=O)CCl)nn1`, the Inhibition % amounted to 3.33%.

On to `CS(=O)(=O)c1cccc(NC(=O)CCl)c1`, for which the Inhibition % came to 7.34%.

On to `Cc1csc(NC(=O)CCl)n1`, for which the Inhibition % was -1.74%.

As to `Nc1ccc(S(=O)(=O)F)c(F)c1`, the Inhibition % is given as 12.3%.

In the case of `N#CC(=Cc1ccc(N)cc1)C(N)=O`, the Inhibition % came out at 8.09%.

With `O=C(CCl)NC(=O)NC12CC3CC(CC(C3)C1)C2`, the Inhibition % came out at 0.699%.

`C=CC(=O)N(Cc1cncs1)C1CCN(C(C)=O)CC1`: the Inhibition % is 5.13%.

`COc1ccc(NC(=O)C(C#N)=Cc2ccco2)cn1`: the Inhibition % stood at 10.5%.

For the compound `CC1(C)OB(c2ccc3ccc(N)cc3c2)OC1(C)C`, the Inhibition % turned out to be 86.8%.

Consider `COc1ccc(NC(=O)CCl)cc1`, for which the Inhibition % is given as 55.2%.

With `C=CC(=O)NC1CC(OCC)C12CCCC2` (stereo not shown), the Inhibition % was found to be 8.99%.

Consider `N#Cc1nnc2ccccc2c1N`, for which the Inhibition % is recorded as 1.29%.

For the compound `O=c1onc(-c2ncccn2)n1Cc1ccccc1F`, the Inhibition % was 1.26%.

`Cc1cc(C)n(CC2CCCN2C2CC(C)OC2=O)n1` (stereo not shown): the Inhibition % is on record as -2.43%.

As to `CCc1nccn1S(=O)(=O)c1cc(Cl)c(C)cc1OC`, the Inhibition % was found to be 4.53%.

As for `Cl.O=C(CCl)NCCc1cccc2cccnc12`, the Inhibition % was found to be 30.3%.

As to `C=CC(=O)N1CCS(=O)(=O)c2ccccc2C1`, the Inhibition % came out at 7.33%.

Turning to `CC(C)N1CCOC(CCl)C1` (stereo not shown), the Inhibition % came to 5.12%.

`O=C(CCl)N1N=C(c2ccco2)CC1c1cccs1` (stereo not shown): the Inhibition % is listed as 12.6%.

Take `CN(C)C(=O)c1ccc(B2OC(C)(C)C(C)(C)O2)c(Cl)c1`: the Inhibition % was found to be 2.75%.

As for `C=CC(=O)NC1CCCN(c2ncccn2)C1` (stereo not shown), the Inhibition % was 4.88%.
